Source: PubChem BioAssay

What was measured:
[1] = system: Botulinum neurotoxin type F light chain protease (Clostridium botulinum); experiment: Botulinum neurotoxin type F light chain protease inhibition, multiplex microsphere flow cytometry, validation set (AID 588459); conditions: multiplex microsphere protease substrate cleavage assay, at 10 µM, hits give high values
[2] = target: Botulinum neurotoxin type A (Clostridium botulinum) (UniProt P0DPI0); experiment: BoNT/A light chain protease inhibitors, biochemical, multiplex microsphere flow cytometry, validation set (AID 588460); conditions: at 10 µM, hits give high values
Botulinum neurotoxin type A (Clostridium botulinum), sequence (P0DPI0 whole entry, looked up): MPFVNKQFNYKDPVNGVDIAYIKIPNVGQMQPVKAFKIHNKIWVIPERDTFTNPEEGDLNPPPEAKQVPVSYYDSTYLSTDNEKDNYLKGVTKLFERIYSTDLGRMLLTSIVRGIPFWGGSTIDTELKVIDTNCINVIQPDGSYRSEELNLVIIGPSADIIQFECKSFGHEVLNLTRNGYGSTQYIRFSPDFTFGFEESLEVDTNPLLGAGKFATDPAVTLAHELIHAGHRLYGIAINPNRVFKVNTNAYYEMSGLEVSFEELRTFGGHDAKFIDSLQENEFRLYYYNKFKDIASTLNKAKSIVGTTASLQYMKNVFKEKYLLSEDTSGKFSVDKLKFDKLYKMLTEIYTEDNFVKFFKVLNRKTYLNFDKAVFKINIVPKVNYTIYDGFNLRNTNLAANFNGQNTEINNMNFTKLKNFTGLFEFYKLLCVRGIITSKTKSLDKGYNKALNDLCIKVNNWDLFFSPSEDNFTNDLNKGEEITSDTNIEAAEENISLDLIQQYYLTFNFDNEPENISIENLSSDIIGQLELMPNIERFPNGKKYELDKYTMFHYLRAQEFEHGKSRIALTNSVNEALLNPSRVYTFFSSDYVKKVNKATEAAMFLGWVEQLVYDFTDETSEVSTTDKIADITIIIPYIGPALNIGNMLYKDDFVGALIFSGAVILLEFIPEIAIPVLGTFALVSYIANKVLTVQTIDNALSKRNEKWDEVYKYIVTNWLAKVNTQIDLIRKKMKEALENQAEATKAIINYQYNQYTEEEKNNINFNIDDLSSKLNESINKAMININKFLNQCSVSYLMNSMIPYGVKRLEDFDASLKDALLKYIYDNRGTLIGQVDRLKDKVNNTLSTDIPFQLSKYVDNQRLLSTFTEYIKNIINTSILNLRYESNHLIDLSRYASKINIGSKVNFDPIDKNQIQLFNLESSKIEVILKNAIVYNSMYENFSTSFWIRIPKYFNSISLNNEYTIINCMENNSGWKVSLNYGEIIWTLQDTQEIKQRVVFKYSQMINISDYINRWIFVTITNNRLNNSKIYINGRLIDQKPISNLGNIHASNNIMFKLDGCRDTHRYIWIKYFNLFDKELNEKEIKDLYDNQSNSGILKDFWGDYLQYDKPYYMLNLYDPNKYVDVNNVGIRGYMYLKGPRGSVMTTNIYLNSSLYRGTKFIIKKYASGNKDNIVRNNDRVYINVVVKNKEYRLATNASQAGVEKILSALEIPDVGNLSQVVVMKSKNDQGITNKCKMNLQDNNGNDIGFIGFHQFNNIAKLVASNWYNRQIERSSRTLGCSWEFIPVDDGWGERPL

[3] = target: Lethal factor (Bacillus anthracis) (UniProt P15917); experiment: Lethal factor protease inhibitors, Bacillus anthracis, multiplex microsphere cleavage assay, validation set (AID 588461); conditions: flow cytometry, at 10 µM, hits give high values
Lethal factor (Bacillus anthracis), sequence (P15917 whole entry, looked up): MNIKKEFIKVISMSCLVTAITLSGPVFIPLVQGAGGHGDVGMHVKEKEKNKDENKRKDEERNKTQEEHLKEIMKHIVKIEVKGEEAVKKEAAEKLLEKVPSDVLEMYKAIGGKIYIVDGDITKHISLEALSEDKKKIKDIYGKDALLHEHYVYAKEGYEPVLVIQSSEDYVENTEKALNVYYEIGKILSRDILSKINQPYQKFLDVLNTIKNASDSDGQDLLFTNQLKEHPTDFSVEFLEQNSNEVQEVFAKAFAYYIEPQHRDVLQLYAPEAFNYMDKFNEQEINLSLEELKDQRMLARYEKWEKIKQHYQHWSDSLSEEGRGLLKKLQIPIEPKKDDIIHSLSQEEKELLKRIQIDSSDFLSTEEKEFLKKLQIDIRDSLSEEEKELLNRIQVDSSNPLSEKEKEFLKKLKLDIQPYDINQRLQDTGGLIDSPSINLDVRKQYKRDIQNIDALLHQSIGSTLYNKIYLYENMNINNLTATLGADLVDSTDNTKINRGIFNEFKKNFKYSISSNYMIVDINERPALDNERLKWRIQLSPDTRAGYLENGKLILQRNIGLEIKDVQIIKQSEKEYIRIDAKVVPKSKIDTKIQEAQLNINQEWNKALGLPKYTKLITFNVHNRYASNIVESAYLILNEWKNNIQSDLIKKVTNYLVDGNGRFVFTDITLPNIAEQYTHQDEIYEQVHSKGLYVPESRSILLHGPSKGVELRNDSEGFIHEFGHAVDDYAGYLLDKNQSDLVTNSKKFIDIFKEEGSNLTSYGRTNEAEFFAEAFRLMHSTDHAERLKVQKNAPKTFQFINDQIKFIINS

Measured: inhibition

CCCNC(=O)NS(=O)(=O)c1ccc(Cl)cc1
inactive: [1] 5.6% | [2] -0.4% | [3] -1%

COc1ccc2c(c1O)Cc1ccccc1C2=O
inactive: [1] 0% | [2] -0.7% | [3] -3.9%

COc1ccccc1N1C(=O)C2CC(C)=C(C)CC2C1=O (centres undefined)
inactive: [1] -2.6% | [2] -0.4% | [3] 3.9%
